The values that follow come from PMC11062922 (Nature Chemical Biology, 2023).

Molecules are shown by their SMILES.

The test system of the test is ACVR1B. More on the design: species or system human, MV4-11 + K-562 + COLO205 + SK-N-BE2 + OVCAR-8. The note with it: read-out: apparent Kd; compound concentrations:100 nM and 1000 nM (sheet 'Samples'); n = 1.
Turning to `CNc1ncc2cc(Oc3ccc(F)cc3F)c(=O)n(C)c2n1` [RO5083957-000], the potency estimated from few doses was 853 nM.

`Nc1nc(-c2cccc(Cl)c2)c(-c2ccc3ncccc3n2)s1` [GW780159X]: the potency estimated from few doses was 1.63 nM. For `O=C(c1ccc(-c2cc(-c3c[nH]nc3-c3ccccn3)ccn2)cc1)N1CCCC1` [GW792479X], the potency estimated from few doses was 270 nM. `Cc1csc(-c2nc(Nc3ccncc3)c3ccccc3n2)n1` [GW869640X]: the potency estimated from few doses was 17.6 nM.

Turning to `Cc1cccc(-c2nc(C)cc(Nc3ccncc3)n2)n1` [GSK257997A], the potency estimated from few doses was 431 nM. The same measure for `c1ccc(-c2n[nH]cc2-c2ccnc(-c3ccc(OCCN4CCOCC4)cc3)c2)nc1` [GW695874X]: 51.4 nM; for `Cl.c1ccc(-c2n[nH]cc2-c2ccnc(-c3ccc(CN4CCOCC4)cc3)c2)nc1` [GW776245A]: 335 nM. `c1ccc(-c2n[nH]cc2-c2ccnc(-c3ccc(OCCn4ccnc4)cc3)c2)nc1` [GW711782X]: the potency estimated from few doses is 245 nM. The same measure for `Clc1cccc(-c2nc(Nc3ccncc3)c3ccccc3n2)c1` [GW873004X]: 843 nM. The figure for `COc1ccc(-c2cc(-c3c[nH]nc3-c3ccccn3)ccn2)cc1` [GW679410X] is 686 nM; for `O=C(c1ccc(-c2cc(-c3c[nH]nc3-c3ccccn3)ccn2)cc1)N1CCOCC1` [GW812171X] it is 119 nM; for `COc1ccc2nc(-c3cccc(C)n3)nc(Nc3ccncc3)c2c1` [GSK204919_KCGS] it is 61.3 nM. Regarding `COc1ccc2cc(-c3c(-c4ccncc4)nc(-c4ccc(S(C)=O)cc4C)n3C)ccc2c1` (centres unmarked) [SB-630812], the potency estimated from few doses is 288 nM. The same measure for `Cc1cccc(-c2cc(Nc3ccncc3)c3ccccc3n2)n1` [GSK223675A]: 21.7 nM.
